From PubChem BioAssay AID2419 (Southern Research Specialized Biocontainment Screening …, 2010)
Results with a measured potency or affinity are listed apart. Calls of active or inactive are those of the source. No rule for the calls is given here.

Assay: antiviral activity against WNV, CPE read-out – cell-based (AID 2419)
Details: West Nile virus-infected cells, stronger effect = higher value; at 200 µM unless noted

Max CPE inhibition, inactive:
COc1ccc(Cn2nc(C)cc2OC(=O)c2c(F)ccc(C)c2F)cc1 14%, O=C(CSc1nc2ccc(F)cc2c(=O)n1-c1ccccc1)Nc1ccc2c(c1)CCC2 3.95%, C=CCN(C(=O)c1ccccc1Cl)c1nc(-c2ccc(OC)cc2)cs1 1.14%, OC1c2cc(Br)ccc2N=C2CCCCCN21 (stereo unspecified) 6.41% [at 0.78 µM], COc1cccc2c(=O)n(-c3ccccc3)c(SCC(=O)Nc3ccc4c(c3)CCC4)nc12 2.38% [at 12.5 µM], OC1c2c(F)cccc2N=C2CCCCN21 (stereo unspecified) 0.91% [at 0.39 µM]
